Among the data in PubChem BioAssay (NCI) are growth values, retold here.

Among the test systems are DU-145 prostate; K-562 leukemia; MALME-3M melanoma; MDA-MB-231 breast; RXF 393 renal; SF-268 CNS; SF-295 CNS; SF-539 CNS; UACC-257 melanoma; M14 melanoma; HCT-15 colon; HT29 colon; SNB-75 CNS; SNB-19 CNS; U251 CNS; PC-3 prostate; SK-MEL-5 melanoma; UACC-62 melanoma; LOX IMVI melanoma; SK-MEL-28 melanoma.
What all share (assay): NCI-60 one-dose screen, 48 h (100 = growth as untreated, 0 = no growth, -100 = all killed)
Conditions in all cases: 10 µM unless noted

This is part of a sample that, as a whole, favours compounds with a hit. Of some 83,000 tested, about 20% had one in any assay.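 Results are percent growth after 48 hours of single-concentration exposure. 100 means growth as in untreated cells, lower positive values show inhibition; negative values down to -100 show cell death.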 Values without a mark were called inactive. Activity calls are given as the source filed them. The calls were made as follows: active = growth percent below 10; inactive = the rest.

On to `CC(=O)c1cc2c(o1)C(=O)c1ccccc1C2=O`, for which the growth with DU-145 prostate was -97.8% (active); in the assay on K-562 leukemia, -24.9% (active); in the assay with MALME-3M melanoma, -97.9% (active); in the assay with MDA-MB-231 breast, -21.5% (active); with RXF 393 renal, -93.8% (active); in the assay with SF-268 CNS, -62.6% (active). Moreover, the growth in the assay with SF-295 CNS was -93.4% (active); in the assay on SF-539 CNS it was -98.5% (active); in the assay on UACC-257 melanoma it was -88.5% (active); in the assay with M14 melanoma, -88.4% (active); in the assay with HCT-15 colon it was -77% (active); in the assay with HT29 colon it was -18.3% (active). Further, the growth in the assay on SNB-75 CNS is -98.5% (active); with SNB-19 CNS, -90.8% (active); in the assay with U251 CNS, -81.2% (active); in the assay on PC-3 prostate it was -10.4% (active); in the assay with SK-MEL-5 melanoma, -96.3% (active); with UACC-62 melanoma, -82.7% (active). The growth in the assay on LOX IMVI melanoma was -59.3% (active); with SK-MEL-28 melanoma, -70.8% (active).

`CN(CCCCCCCCNc1ccnc2ccccc12)Cc1ccc(-c2ccc(-c3ccc(C#N)cc3)s2)cc1`: the growth in the assay with DU-145 prostate is -67.3% (active); in the assay with K-562 leukemia it was -18.4% (active); in the assay on MALME-3M melanoma, -80.7% (active); in the assay on MDA-MB-231 breast, -80.1% (active); in the assay with RXF 393 renal it was -86% (active); with SF-268 CNS, -76.6% (active). The growth in the assay with SF-295 CNS is -64.1% (active); in the assay with SF-539 CNS it was -89% (active); with UACC-257 melanoma, -38.7% (active); in the assay with M14 melanoma, -84% (active); in the assay on HCT-15 colon it was -82.1% (active); in the assay on HT29 colon, -55.1% (active). Also, the growth in the assay on SNB-75 CNS is 42.5%; with SNB-19 CNS it was -14.6% (active); in the assay on U251 CNS it was -73.7% (active); in the assay with PC-3 prostate, -63.7% (active); with SK-MEL-5 melanoma it was -100% (active); with UACC-62 melanoma it was -37.4% (active). Besides, the growth was -96.2% (active) in the assay on LOX IMVI melanoma and -84.1% (active) with SK-MEL-28 melanoma.

For the compound `Cl.[Pt].[c-]1ccccc1-c1ccccn1.c1ccc(P(c2ccccc2)C([PH+](c2ccccc2)c2ccccc2)[PH+](c2ccccc2)c2ccccc2)cc1`, the growth is 24.1% in the assay with DU-145 prostate; 11% with K-562 leukemia; -9.83% (active) in the assay on MALME-3M melanoma; -8.43% (active) in the assay with MDA-MB-231 breast; 11.3% in the assay with RXF 393 renal; 27.6% with SF-268 CNS. The growth with SF-295 CNS was 7.09% (active); in the assay on SF-539 CNS it was 8.54% (active); in the assay on UACC-257 melanoma, 15.5%; with M14 melanoma, 19.2%; in the assay with HCT-15 colon it was 7.95% (active); with HT29 colon, 10.4%. The growth is 7.24% (active) with SNB-75 CNS; 27.6% with SNB-19 CNS; 10.7% with U251 CNS; 9.46% (active) in the assay with PC-3 prostate; -87.3% (active) with SK-MEL-5 melanoma; 16.8% with UACC-62 melanoma. In addition, the growth was 12.1% with LOX IMVI melanoma and 34% in the assay on SK-MEL-28 melanoma.

Turning to `CNC1(C#N)CCN(Cc2ccccc2)CC1`, the growth in the assay with DU-145 prostate was 113%; in the assay with K-562 leukemia, 104%; in the assay on MALME-3M melanoma, 226%; with MDA-MB-231 breast, 112%; in the assay with RXF 393 renal it was 99.1%; in the assay with SF-268 CNS it was 100%. Further, the growth in the assay with SF-295 CNS was 95.2%; with SF-539 CNS, 100%; with UACC-257 melanoma it was 101%; in the assay on M14 melanoma it was 94%; in the assay with HCT-15 colon, 104%; with HT29 colon, 102%. For the same compound, the growth in the assay on SNB-75 CNS was 81.5%; with SNB-19 CNS, 99.8%; with U251 CNS, 108%; in the assay with PC-3 prostate it was 97.6%; in the assay with SK-MEL-5 melanoma, 116%; with UACC-62 melanoma, 92.5%. In addition, the growth with LOX IMVI melanoma is 102%; with SK-MEL-28 melanoma it was 136%.

On to `N#Cc1c(NC(=O)c2ccc(Br)cc2)sc2c1CCCC2`, for which the growth with DU-145 prostate is 33.3%; with K-562 leukemia, 15.9%; in the assay on MALME-3M melanoma, 49.2%; with MDA-MB-231 breast, 44.9%; in the assay with RXF 393 renal, 13.7%; in the assay on SF-268 CNS, 61.7%. Moreover, the growth was 21.7% in the assay with SF-295 CNS; 10.5% with SF-539 CNS; 66.1% with UACC-257 melanoma; 17.3% in the assay on M14 melanoma; 22.2% with HCT-15 colon; 15.8% in the assay with HT29 colon. Further, the growth was 13.6% in the assay with SNB-75 CNS; 38.5% in the assay on SNB-19 CNS; 31.2% in the assay with U251 CNS; 28.9% in the assay on PC-3 prostate; 9.6% (active) with SK-MEL-5 melanoma; 29.1% in the assay on UACC-62 melanoma. Further, the growth was 38.7% in the assay on LOX IMVI melanoma and 59% in the assay with SK-MEL-28 melanoma.

On to `CCCN1CCN(c2ccc3nc(-c4ccc5nc(-c6cc(OC)c(OC)c(OC)c6)[nH]c5c4)[nH]c3c2)CC1`, for which the growth with DU-145 prostate was 109%; in the assay with K-562 leukemia, 59.5%; with MALME-3M melanoma, 7.58% (active); in the assay with MDA-MB-231 breast, 98.4%; in the assay with RXF 393 renal, 15.6%; with SF-268 CNS it was 75.6%. The growth is 65.9% with SF-295 CNS; 59.6% with SF-539 CNS; 71.7% in the assay with UACC-257 melanoma; 63.9% in the assay with M14 melanoma; 99.5% with HCT-15 colon; 58% in the assay on HT29 colon. For the same compound, the growth with SNB-75 CNS is 43.6%; with SNB-19 CNS it was 69.8%; in the assay with U251 CNS, 66.3%; with PC-3 prostate, 70.7%; in the assay with SK-MEL-5 melanoma, 41.3%; with UACC-62 melanoma, 35.8%. The growth with LOX IMVI melanoma was 67.3%; in the assay on SK-MEL-28 melanoma it was 57.8%.

Consider `CN1CCN(c2ccc(Nc3ncc(Cl)c(NC[C@@H]4CCCO4)n3)cc2)CC1`, for which the growth was 23% in the assay with DU-145 prostate; 27.2% in the assay on K-562 leukemia; 27.4% in the assay with MALME-3M melanoma; 17.8% with MDA-MB-231 breast; -31.7% (active) with RXF 393 renal; 24.6% with SF-268 CNS. Further, the growth with SF-295 CNS is 31.3%; in the assay on SF-539 CNS, -6.55% (active); with UACC-257 melanoma, 44.7%; with M14 melanoma, 21.7%; in the assay with HCT-15 colon, 24.3%; in the assay on HT29 colon, 16%. Further, the growth was 6.49% (active) with SNB-75 CNS; 53.9% in the assay with SNB-19 CNS; 32.5% in the assay on U251 CNS; 30.7% in the assay on PC-3 prostate; 31% in the assay with SK-MEL-5 melanoma; 38.5% in the assay on UACC-62 melanoma. Also, the values for the growth in the assay on LOX IMVI melanoma and in the assay with SK-MEL-28 melanoma were 8.91% (active) and 50.9%, respectively.
